TWEAK Fn14 block = inhibitors of TWEAK-Fn14 signaling, primary screen, luciferase reporter cells, uHTS | hit rate 2% among 360,000 | TWEAK-stimulated Fn14 reporter cells, luciferase luminescence, 8 h | inhibition, % at 10 µM | AID 1159606, 2016; in the data active = inhibition above about 50%
EWS-Fli inh = EWS/Fli-driven NR0B1 reporter inhibitors, primary screen, A673 cells, NR0B1 luciferase, luminescence, MLPCN library | AID 651661, 2012 | hit rate 0.67% among 350,000 | viability-normalised | inhibition, % at 12.6 µM;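 active = mean inhibition of at least 50% after viability correction, with every replicate also passing that limit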;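 also: firefly luciferase signal divided by Alamar Blue viability fluorescence both relative to DMSO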
LGR2 inh = inhibitors of bursicon-induced LGR2 CRE-luciferase signal, primary screen, cell-based, HEK293, CRE-luciferase reporter, bursicon stimulation | inhibition, % at 9.99 µM | hit rate 0.35% among 380,000 | AID 720647, 2013 | Drosophila bursicon receptor LGR2 (rickets) | bursicon-stimulated, 4 h;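 active = drop in luminescence signal, shown as inhibition above about 50% in the replicate tests, limit read from the data, passing the limit was not always enough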;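 also: agonist challenge used bursicon conditioned medium at about half maximal strength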
TROY NFkB inh = inhibitors of TROY-driven NF-kB signaling, primary screen, Q293 LMP1-TROYcd cells, NF-kB luciferase, uHTS; hit rate 0.98% among 360,000; Q293 LMP1-TROYcd NF-kB luciferase reporter, 4 h; inhibition, % at 10 µM; AID 1347056, 2019;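 active = compounds whose plate-normalised and pattern-corrected inhibition of the luciferase reporter signal at the single screening dose is 50% or more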
EBV LMP1 NFkB = EBV LMP1-driven NF-kappaB luciferase reporter inhibitors, primary screen, cell-based, luminescence, single point. AID 504558, 2011. LMP1-induced NF-kappaB luciferase reporter cells. inhibition, % at 12.5 µM. hit rate 0.69% among 350,000; in the data active = inhibition above about 41%;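 also: 0% = neutral control wells and 100% = reference inhibitor control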
* hit, by the source's call; x = no result given. Hits are enriched below; roughly 2.5% of the tested compounds scored in any of these assays.

SMILES	TWEAK Fn14 block	EWS-Fli inh	LGR2 inh	TROY NFkB inh	EBV LMP1 NFkB
Cc1cc(NC(=O)c2ccccc2NS(=O)(=O)c2c(C)c(C)cc(C)c2C)no1	38	x	x	53*	16
Nc1nnc(-c2cc3ccccc3oc2=O)s1	-3	x	x	-47	-8
O=C(C[C@@H]1CC[C@H](NC(=O)C2CC2)[C@@H](CO)O1)Nc1nccs1	x	-8	-4	x	x
CCN(CC)c1ccc(/C=N/NC(=O)c2ccccn2)cc1	21	-30	9	8	0
CC(=O)c1c(C)[nH]c(C(=O)CSc2ncnc3sc(-c4ccccc4)cc23)c1C	64*	12	x	24	24
Cc1nc(C)c(-c2csc(Nc3ccccn3)n2)s1	55*	-42	-24	-4	-1
COc1ccc(/C=C2\C(=O)OCc3cc(OC)c(OC)cc32)cc1OC	-21	x	-12	-21	1
CC(C)C(=O)Nc1ccc(-c2nc3ncccc3o2)cc1	46	13	39	19	5
COc1ccc(-c2ccc3c(c2)[C@@H]2[C@@H](CCN2C(=O)NC2CCCC2)[C@H](CO)N3C)cc1	x	8	-17	x	x
CCOC(=O)c1[nH]c(C)c(C(=O)OCC(=O)NC(C)c2ccc(F)cc2)c1C (stereo not given)	19	54*	12	7	1
C[C@@H]1CN([C@H](C)CO)C(=O)c2cc(NS(C)(=O)=O)ccc2O[C@@H]1CN(C)S(=O)(=O)c1cn(C)cn1	x	-42	-16	x	x
CO[C@@H]1CN(C)C(=O)c2ccc(NC(=O)c3cc(C)on3)cc2OC[C@@H](C)N(CC2CC2)C[C@@H]1C	x	-3	4	x	x
CCC(C)c1ccc(S(=O)(=O)N2CCN(C(=O)COc3ccc4c(C)cc(=O)oc4c3)CC2)cc1 (stereo not given)	58*	x	x	x	-7
Cc1ccc(-n2nnc(-c3cnc4ccccc4c3)n2)cc1	63*	35	10	18	7
CN(CC(=O)Nc1ccc(N2CCOCC2)cc1)CC(=O)Nc1ccc(N2CCOCC2)cc1	-2	4	2	12	2
CC(C)(C)n1nc2c(c1NC(=O)c1ccc(Cl)c([N+](=O)[O-])c1)CS(=O)(=O)C2	54*	x	-13	49	-4
CCOc1ncccc1C(=O)NNC(=O)c1cccc(S(=O)(=O)N2CCOCC2)c1	97*	-12	9	12	-4
CCc1nc(NCC2CCCN2CC)c2nnn(Cc3ccccc3F)c2n1 (stereo not given)	69*	x	x	-20	0
CC12CCC(=O)C=C1CCC1C2C(=O)CC2(C)C1CC[C@]2(O)C(=O)CO (stereo not given in full)	78*	-3	13	5	2
CC1CCCCN1C(=O)CSc1nc(N)nc(N)n1 (stereo not given)	19	0	17	5	0
CC1(C)CC(=O)C=C(c2ccc(-c3cnc4ccccc4c3)cc2)C1=O	85*	0	63*	92*	-13
Cc1ccc(NC(=O)c2ccc(COc3ccccc3[N+](=O)[O-])o2)nc1	14	-14	-22	9	-10
C=CCn1c(SCC(=O)Nc2sccc2C(N)=O)nc2ccc(Cl)cc2c1=O	73*	x	x	49	-10
O=C(C[C@@H]1C=C[C@@H](NC(=O)C2CCOCC2)[C@@H](CO)O1)NCC1CCCCC1	x	-3	16	x	x
CCOC(=O)CSc1nnc(-c2c[nH]c3ccccc23)n1CC	-4	10	-10	-4	9
SMILES	TWEAK Fn14 block	EWS-Fli inh	LGR2 inh	TROY NFkB inh	EBV LMP1 NFkB
O=C(COC(=O)c1ccccc1-n1cnnn1)c1ccc(F)cc1	53*	-65	-37	64*	4
CC(=O)N(C)C[C@H]1Oc2ncc(C#Cc3ccc(F)cc3)cc2C(=O)N([C@H](C)CO)C[C@H]1C	x	-7	8	x	x
Cc1ccccc1NC(=O)CN1C(=O)S/C(=C\c2cccn2-c2cccc(C(=O)O)c2)C1=O	-5	x	-5	-6	74*
Cc1ccccc1CSc1nc2[nH]ncc2c(=O)[nH]1	-3	-7	5	-2	-3
CO[C@@H]1CN(C)C(=O)c2cc(NC(=O)Nc3ccccc3)ccc2OC[C@@H](C)N(C(=O)CC2CC2)C[C@H]1C	x	4	-3	x	x
CC(C)N(C[C@H]1N[C@H](CO)[C@@H]1c1ccc(C2=CCCC2)cc1)C(=O)CN(C)C	x	20	0	x	x
CC(Nc1ccccc1CO)C(=O)Nc1cccc(Cl)c1Cl (stereo not given)	23	6	23	40	68*
